# Test results reported in PubChem BioAssay (NCATS).
# Inconclusive results are not listed. Entries that show only a call come without a potency. Calls of active or inactive are those of the source. Unless noted, the call rests on the fitted dose curve; in most records, active means well fitted curve in the direction sought with a large enough effect; inconclusive means small, poorly fitted or top-dose-only effect, or another doubt; inactive means no such curve, though single readings can be large; an effect the other way counts as inactive or inconclusive.
# Tests used:
# [1] = biological target: Alpha-galactosidase A (Homo sapiens) (UniProt P06280); assay: Counterscreen for Glucocerebrosidase Inhibitors: qHTS Assay for Human alpha-Galactosidase at pH 4.5 (AID 992)
# Chain of Alpha-galactosidase A (Homo sapiens) (P06280 whole entry, looked up): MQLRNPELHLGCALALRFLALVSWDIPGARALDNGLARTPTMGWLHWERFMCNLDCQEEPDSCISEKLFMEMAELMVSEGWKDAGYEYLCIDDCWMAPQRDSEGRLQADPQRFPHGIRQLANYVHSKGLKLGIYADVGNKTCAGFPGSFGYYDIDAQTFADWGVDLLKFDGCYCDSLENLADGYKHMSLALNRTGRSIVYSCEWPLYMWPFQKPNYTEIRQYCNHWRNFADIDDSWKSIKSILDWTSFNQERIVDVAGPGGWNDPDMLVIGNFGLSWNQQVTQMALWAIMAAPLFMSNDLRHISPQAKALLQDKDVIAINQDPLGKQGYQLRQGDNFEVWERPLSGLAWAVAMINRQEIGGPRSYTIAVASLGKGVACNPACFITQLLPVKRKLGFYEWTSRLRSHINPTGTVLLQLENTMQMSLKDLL
# Summary of the method: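 Human enzyme (2 nM) with 80 uM 4-methylumbelliferyl alpha-D-galactopyranoside in 50 mM citric acid, 0.005% Tween-20, pH 4.5, 20 min at room temperature. Compounds 0.7 nM–77 uM; fluorescence Ex 365/Em 440 after pH 10 stop; AC50 from Hill fits.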
# [2] = biological target: alpha-glucosidase (Oryza sativa, rice) (UniProt Q653V4); assay: Counterscreen for Glucocerebrosidase Inhibitors: qHTS Assay for Rice alpha-Glucosidase at pH 5.0 (AID 997)
# Summary of the method: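 Rice alpha-glucosidase (4 nM final) with 400 uM 4-methylumbelliferyl-alpha-D-glucopyranoside in citrate buffer pH 5.0, 20 min at room temperature, stopped at pH 10; fluorescence 365/440 nm, compounds 0.7 nM–77 uM, AC50 from Hill fits.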
# [3] = Validation of Assay for Modulators of Lamin A Splicing (AID 1459; active means well fitted curve in the direction sought with a large enough effect in the signal ratio; the % refers to the signal ratio;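 further: cells exposed to compound for two days before reading; ratio rise marks activators and ratio drop marks inhibitors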)
# Summary of the method: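 S3 HeLa cells stably expressing a lamin A-EGFP splicing minigene and DsRed2 were seeded at 600 cells/well in Opti-MEM with 2% FBS, pin-dosed, and incubated 48 hrs at 37 °C, 5% CO2. Laser-scanning cytometry (488 nm) gave GFP/RFP total intensity ratio.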
# [4] = biological target: DNA repair nuclease/redox regulator APEX1 (Homo sapiens) (UniProt P27695); assay: qHTS Validation Assay for Inhibitors of the Human Apurinic/apyrimidinic Endonuclease 1 (APE1) (AID 1705; further: potency means the concentration at half of the fitted maximal effect)
# Chain of DNA repair nuclease/redox regulator APEX1 (Homo sapiens) (P27695 whole entry, looked up): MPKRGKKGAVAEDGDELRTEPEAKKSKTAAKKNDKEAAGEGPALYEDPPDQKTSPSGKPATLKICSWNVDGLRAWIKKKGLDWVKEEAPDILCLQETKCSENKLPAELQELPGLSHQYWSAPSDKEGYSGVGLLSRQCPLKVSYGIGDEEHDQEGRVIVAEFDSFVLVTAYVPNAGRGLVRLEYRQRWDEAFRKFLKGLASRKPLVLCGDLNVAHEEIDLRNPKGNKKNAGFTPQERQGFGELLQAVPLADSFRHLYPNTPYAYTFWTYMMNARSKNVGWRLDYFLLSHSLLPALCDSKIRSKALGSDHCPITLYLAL
# Summary of the method: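 Human APE1 was preincubated with compound for 15 min at room temperature, then 50 nM (final) THF-abasic double-stranded DNA substrate bearing 5'-TAMRA and 3'-BHQ-2 was added. Incision-driven fluorescence rise (ex 525/em 598 nm) was read kinetically.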
# [5] = Counterscreen for APE1 Inhibitors: Fluorescent Dye Displacement Validation Assay (AID 1707)
# Summary of the method: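 Thiazole Orange (250 nM) bound to 50 nM TAMRA-labelled dsDNA with tetrahydrofuran abasic site; displacement by DNA-binding compounds lowers fluorescence. Buffer 50 mM Tris-HCl pH 7.5, 50 mM NaCl, 2 mM MgCl2, 0.01% Tween-20; endpoint read at 480/540 nm.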
# [6] = biological target: Endonuclease 4 (Escherichia coli (strain K12)) (UniProt P0A6C1); assay: Counterscreen for APE1 Inhibitors: qHTS Validation Assay for Inhibitors of Endonuclease IV (AID 1708)
# Summary of the method: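 2 nM enzyme was preincubated with compounds for 15 min at room temperature in 50 mM Tris-HCl pH 7.5, 50 mM NaCl, 2 mM MgCl2, 1 mM DTT, 0.01% Tween-20. 50 nM THF-abasic TAMRA/BHQ-2 duplex substrate started the reaction.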
# [7] = qHTS for differential inhibitors of proliferation of Plasmodium falciparum line 7G8 (AID 1815);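 further: parasite growth measured after three days of incubation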; further: potency means the concentration at half of the fitted maximal effect
# [8] = qHTS for differential inhibitors of proliferation of Plasmodium falciparum line 3D7 (AID 1876); further: potency means the concentration at half of the fitted maximal effect
# [9] = qHTS for differential inhibitors of proliferation of Plasmodium falciparum line GB4 (AID 1816); settings: Potency: Plasmodium falciparum GB4 proliferation inhibition;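 further: parasite growth measured after 72 h incubation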; further: potency means the concentration at half of the fitted maximal effect
SMILES,outcome [1],outcome [2],outcome [3],Potency [4],Potency [5],Potency [6],Potency [7],Potency [8],Potency [9]
N=C(N)c1ccc(N)cc1,inactive,inactive,inactive,inactive,inactive,inactive,inactive,inactive,–
COc1cc2c(CCNC(C)=O)c[nH]c2cc1O,inactive,inactive,inactive,39.8 µM (active),inactive,inactive,inactive,inactive,–
CC[C@H](NC(=O)c1c(C)c(-c2ccccc2)nc2ccccc12)c1ccccc1,inactive,–,inactive,inactive,inactive,inactive,7.08 µM (active),–,11.2 µM (active)
CCN(c1nc(N)c(C(=O)N=C(N)N)nc1Cl)C(C)C,inactive,inactive,inactive,inactive,inactive,inactive,11.2 µM (active),10 µM (active),7.94 µM (active)
C=CCN1CCc2c(cc(O)c(O)c2Cl)C(c2ccccc2)C1 (stereo not drawn),–,–,inactive,inactive,–,inactive,5.01 µM (active),7.94 µM (active),5.01 µM (active)
Nc1ccc(-c2ccc3ccccc3n2)cc1,inactive,–,inactive,inactive,inactive,–,–,–,–
NCCCCN,inactive,–,inactive,inactive,–,inactive,inactive,inactive,inactive
N#C/C(=C\c1ccc(O)c(O)c1)C(=O)NCCCNC(=O)/C(C#N)=C/c1ccc(O)c(O)c1,inactive,inactive,inactive,inactive,–,–,–,–,–
COc1ccccc1N1CCN(CCCCN2C(=O)c3ccccc3C2=O)CC1,inactive,inactive,inactive,inactive,inactive,–,inactive,12.6 µM (active),–
O=C(O)C1CN(CCCP(=O)(O)O)CCN1 (stereo not drawn),–,–,inactive,inactive,–,inactive,inactive,inactive,inactive
NC1(C(=O)O)CCCCC1,inactive,inactive,inactive,inactive,inactive,–,inactive,inactive,inactive
CC(N)(Cc1ccc(O)cc1)C(=O)O (stereo not drawn),–,–,inactive,inactive,–,inactive,inactive,inactive,inactive
CCCCCCCCCCC/C=C\C(C)(C)/C=C\CCCC(=O)O,inactive,–,inactive,35.5 µM (active),inactive,–,–,inactive,inactive
c1ccc2c(c1)CC(N1CCN(c3cccc4c3OCCO4)CC1)C2,inactive,inactive,inactive,inactive,inactive,–,–,12.6 µM (active),–
CCCc1c(-c2ccc(O)cc2)nn(-c2ccc(O)cc2)c1-c1ccc(O)cc1,inactive,–,inactive,inactive,inactive,–,–,inactive,inactive
COc1ccccc1N1CCN(CCCNc2c(C)c(=O)n(C)c(=O)n2C)CC1,inactive,–,inactive,inactive,–,inactive,inactive,8.91 µM (active),–

SMILES,outcome [1],outcome [2],outcome [3],Potency [4],Potency [5],Potency [6],Potency [7],Potency [8],Potency [9]
Cn1cc(C(F)(F)F)nc1-c1ccc(OCC(O)CNCCOc2ccc(O)c(C(N)=O)c2)cc1 (stereo not drawn),–,–,inactive,inactive,–,inactive,12.6 µM (active),2.82 µM (active),12.6 µM (active)
CCCn1c(=O)c2[nH]c(-c3ccc(S(=O)(=O)O)cc3)nc2n(CCC)c1=O,inactive,inactive,inactive,inactive,–,inactive,inactive,inactive,–
NC1CCN(O)C1=O (stereo not drawn),–,–,inactive,–,inactive,inactive,inactive,inactive,inactive
CN(C)C(=O)/N=N/C(=O)N(C)C,–,–,inactive,–,inactive,inactive,inactive,inactive,inactive
COC(=O)[C@H](NC(=O)c1cc(-c2ccccc2)nc2ccccc12)c1ccccc1,inactive,inactive,inactive,inactive,–,–,11.2 µM (active),inactive,–
Cn1cc(C(=O)OCC2CCN(CCNS(C)(=O)=O)CC2)c2ccccc21,inactive,inactive,inactive,inactive,inactive,–,10 µM (active),–,–
CCOC(=O)C12CC1/C(=N/O)c1ccccc1O2 (stereo not drawn),–,–,inactive,inactive,–,inactive,inactive,inactive,inactive
Cn1c(=O)c2[nH]c(-c3ccc(S(=O)(=O)O)cc3)nc2n(C)c1=O,inactive,inactive,inactive,inactive,–,inactive,–,–,–
Nc1ccc(CCNc2ncnc3c2ncn3C2OC(CO)C(O)C2O)cc1 (stereo not drawn),–,–,inactive,inactive,–,inactive,–,–,–
COC(=O)C(C)(N)Cc1ccc(O)cc1 (stereo not drawn),–,–,inactive,inactive,–,inactive,–,–,14.1 µM (active)
CNc1ncnc2c1ncn2[C@H]1C[C@H](OP(=O)(O)O)[C@@H](COP(=O)(O)O)O1,–,–,inactive,inactive,–,–,inactive,inactive,inactive
CC(C)C[C@H](NC(=O)C1OC1C(=O)O)C(=O)NCCCCN=C(N)N (stereo partly drawn),–,–,inactive,inactive,–,inactive,4.47 µM (active),2.51 µM (active),3.16 µM (active)
OC1(c2ccc(Cl)cc2)CCN(Cc2c[nH]c3ccccc23)CC1,inactive,–,inactive,inactive,inactive,–,–,–,–
Nn1nnc2ccccc21,inactive,–,inactive,inactive,–,inactive,12.6 µM (active),–,–
N[C@@H](CCCC(=O)O)C(=O)O,–,–,inactive,inactive,–,inactive,inactive,inactive,inactive
CCCCCCCCCC[Si](C)(C)CCC(=O)NC(Cc1ccc(C)cc1)c1ccccc1 (stereo not drawn),–,–,inactive,inactive,–,inactive,–,–,–
